About 83,000 compounds went through this panel and 20% of them were active in at least one assay; those are over-represented in the sample as a whole.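 Values shown are percent growth following 48 h exposure of cells in 96-well plates to a single concentration of compound; below 10 was considered active.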 Values without a mark were called inactive. Active and inactive are the calls of the source.
Each compound was assayed on MDA-MB-468 breast (assay: NCI-60 one-dose screen, 48 h (100 = growth as untreated, 0 = no growth, -100 = all killed)). Conditions: 100 µM.

Structure (SMILES)	growth
COc1ccc(Cl)cc1C(=O)NCCc1ccc(S(=O)(=O)NC(=O)NC2CCCCC2)cc1	63.2%
CC#C[C@]1(O)CC[C@H]2[C@@H]3CCC4=CC(=O)CCC4=C3[C@@H](c3ccc4c(c3)OCO4)C[C@@]21C	-15.2% (active)
CC(=O)/C=C/c1ccc(N(CCO)Cc2ccc(C(C)(C)C)cc2)cc1	-71% (active)
COc1ccc(C(=O)/C=C/c2ccc(OCc3ccc(Cl)cc3)cc2)cc1OC	27.8%
O=C(/C=C/c1cccc(Oc2ccc(Cl)cc2)c1)c1ccccc1	-36.3% (active)
O=C(O)c1sccc1O	10.8%
CS/C(=C\c1ccc(C(=O)c2ccc(C)cc2)n1C)S(C)=O (stereo unspecified)	30.8%
CN(C)C(=O)c1ccc(SC(=S)NCc2ccccc2)cc1	-27.4% (active)
O=C(Nc1c(Cl)cccc1Cl)Oc1cccc2cccnc12	-0.346% (active)
CC(=O)/C=C/c1ccc(OCc2ccc(Cl)cc2)cc1	1.46% (active)
CCc1ccccc1-n1c(N)c(C#N)c(-c2ccc(OC)c(OC)c2)c(C#N)c1=O	47.4%
O=c1ccn(C2CC(O)C(COC(c3ccccc3)(c3ccccc3)c3ccccc3)O2)c(=O)[nH]1 (stereo unspecified)	41.5%
COc1ccc(C(=O)/C=C/c2ccc(OCc3cccc(C(F)(F)F)c3)c(OC)c2)cc1OC	-2.26% (active)
O=c1ccn2c(n1)OC1CC2OC1COC(c1ccccc1)(c1ccccc1)c1ccccc1 (stereo unspecified)	56.9%
O=C(Nc1cccc(Br)c1)Oc1cccc2cccnc12	-8.71% (active)
CC(=O)/C=C/c1ccc(N(C)Cc2ccc(C(C)(C)C)cc2)cc1	-71.8% (active)
O=C(O)c1c(Cl)c(Cl)c(Cl)c(Cl)c1-c1c2cc(I)c(=O)c(I)c-2oc2c(I)c(O)c(I)cc12	-39.6% (active)
Cc1[nH]c(-c2nc3ccccc3[nH]2)c(C)c1C(=O)NC(C)C1CCCCC1 (stereo unspecified)	-87.1% (active)
CCN(Cc1ccccc1)c1ccc(/C=C2\COc3ccccc3C2=O)cc1	7.2% (active)
COc1ccc(-c2cscc2N)cc1	38.7%
CC(=O)/C=C/c1ccc(OCc2ccc(C(C)(C)C)cc2)cc1	-0.894% (active)
